# ELG1 repair inh = blocks ELG1-dependent DNA repair in HEK293T cells | hit rate 2.3% among 330,000 | HEK293T ELG1-luciferase reporter, luminescence, 16 h; DNA damage induced by 5-fluorouridine | Potency, µM (titrated, usually from 46.1 µM), without a hit: at the highest dose activity change, negative = inhibition, usual class: inhibitors; note: % is set by controls: 0 for no effect and ±100 for the full control effect; nearly all actives have a fitted effect of over 55% in size
#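 HEK293T cells expressing luciferase-tagged ELG1 (2,000/well) received 5-Fluorouridine plus compound or DMSO for 16 hr at 37 °C. Luciferase was read by ONE-Glo luminescence after 30 min at room temperature.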
# NPC1 prom act = NPC1 promoter activation | Huh7 NPC1 promoter luciferase reporter, 24 h | Potency, µM (titrated, usually from 9.22 µM), for inactives: top-dose activation, most hits filed as activators | hit rate 2.4% among 320,000 | AID 485313; note: % of control where 0% means no effect; nearly all actives have a fitted effect of over 60% in size
#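 Stable NPC1-promoter luciferase Huh7 line; cpd (DMSO) 24 h, 37 °C, 5% CO2; Amplite luciferase reagent 10 min RT; luminescence readout. qHTS format.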
# FLuc counter = counter-screen for miR-21 project: firefly luciferase inhibitors or activators; purified FLuc, Km substrates, luminescence inhibition; Potency, µM (series often up to 57.5 µM), for inactives: top-dose activity change, negative = inhibition, usual class: inhibitors; hit rate 6.9% among 360,000; AID 588342;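 note: plate controls were vehicle for no effect and reference inhibitor for full effect; nearly all actives have a fitted effect of over 55% in size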
# Target sequence (P08659 whole entry, looked up): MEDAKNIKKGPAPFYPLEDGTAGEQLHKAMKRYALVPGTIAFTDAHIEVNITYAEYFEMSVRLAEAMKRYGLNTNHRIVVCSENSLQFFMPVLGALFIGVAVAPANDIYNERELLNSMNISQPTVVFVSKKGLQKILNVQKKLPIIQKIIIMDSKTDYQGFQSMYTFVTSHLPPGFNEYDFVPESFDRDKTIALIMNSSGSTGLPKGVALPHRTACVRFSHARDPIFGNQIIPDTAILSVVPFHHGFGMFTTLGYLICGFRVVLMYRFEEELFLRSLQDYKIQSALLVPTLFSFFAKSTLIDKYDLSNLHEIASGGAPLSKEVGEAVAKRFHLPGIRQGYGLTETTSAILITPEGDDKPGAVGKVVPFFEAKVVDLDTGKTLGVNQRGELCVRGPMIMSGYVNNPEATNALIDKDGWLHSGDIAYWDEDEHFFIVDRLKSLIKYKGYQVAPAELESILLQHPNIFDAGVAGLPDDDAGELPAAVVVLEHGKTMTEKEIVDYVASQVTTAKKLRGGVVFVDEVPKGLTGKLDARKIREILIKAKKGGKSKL
#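 Biochemical qHTS of compounds, final roughly 60 µM downward over six points, against 10 nM purified firefly luciferase using Km concentrations of substrates (10 uM D-luciferin, 10 uM ATP) in Tris acetate pH 7.5 buffer; luminescence output.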
# ELG1 genotox = inducers of genotoxicity in HEK293T ELG1-luciferase cells. HEK293T ELG1-luciferase reporter, luminescence, 16 h. Potency, µM (series often up to 46 µM), without a hit: at the top dose activity change, positive = activation, usual class: activators. hit rate 1.3% among 330,000. AID 504466; note: % of control where 0% means no effect; nearly all actives have a fitted effect of over 60% in size
#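 Step 1: seed 2,000 HEK293T ELG1-luciferase cells per well. Step 2: add compound or DMSO, incubate 16 hr at 37 °C. Step 3: ONE-Glo, 30 min at room temperature, read luminescence.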
# Rab9 prom act = Rab9 promoter activation; Huh7 Rab9 promoter-luciferase reporter, luminescence, 24 h; Potency, µM (highest dose often 9.22 µM), inactives show at the top dose activation, negative = inhibition, hits mostly activators; hit rate 2.8% among 320,000; AID 485297; note: % of control where 0% means no effect; nearly all actives have a fitted effect of over 60% in size
#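 Luciferase signal after 10 min detection reagent at ambient indicates Rab9 promoter upregulation; stably transfected Huh7 cells were treated 24 h with compound in DMSO at 37 °C, 5% CO2.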
# SMN2 splice enh = enhancers of SMN2 splice variant expression; HEK293 SMN2-luciferase splicing reporter, luminescence, 30-36 h; Potency, µM (highest dose often 46.1 µM), for the others: at the highest dose activity change, positive = activation, usual class: activators; hit rate 2.8% among 210,000; AID 1458; note: % of control where 0% means no effect; nearly all actives have a fitted effect of over 55% in size
#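 HEK293 cells carry an SMN2 […]–luciferase reporter in which exon 7 inclusion puts luciferase in frame. Cells were plated 10-12 h before compound addition, then incubated 30-36 h at 37C. ONE-Glo luminescence was read; sodium butyrate at 4.5 mM final served as control.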
# * = called active by the depositor; ? = inconclusive; · = no result given; [ ] = another dose, or the depositor's remark. Rows were chosen to be rich in hits. Some 9.2% of all compounds tested hit in one or more screens of this group. Calls come from the whole dose curve; as a rule, active = well fitted curve in the direction sought with a large enough effect; inconclusive = small, poorly fitted or top-dose-only effect, or another doubt; inactive = no such curve, though single readings can be large; an effect the other way counts as inactive or inconclusive. Potency is the fitted concentration of half-maximal effect.
SMILES,ELG1 repair inh,NPC1 prom act,FLuc counter,ELG1 genotox,Rab9 prom act,SMN2 splice enh
COc1cc(O)c2c(=O)c(-c3ccc(O[C@@H]4O[C@H](CO)[C@@H](O)[C@H](O)[C@H]4O)cc3)coc2c1,?,1.6µM*,17µM*,?,4µM*,·
O=C(NN=C1CCN(Cc2ccccc2)CC1)c1ccccc1O,12%,-2%,24µM*,4%,3%,·
CC(/C=N/NC(=O)c1ccc2nc(C)[nH]c2c1)=C\c1ccccc1,-6%,2%,8.5µM*,-6%,-1%,17%
O=C(c1cc2c(s1)CCCC2)N1CCN(Cc2ccc3c(c2)OCO3)CC1,?,-3%,1%,-16%,1%,-16%
Cc1nc(S/C(=C/c2ccc(-c3cc(Cl)ccc3C)o2)C(=O)O)n[nH]1,-19%,-6%,27µM*,1%,0%,·
O=C(COc1ncnc2ccccc12)Nc1ccc(Cl)c(S(=O)(=O)N2CCOCC2)c1,?,-3%,5%,-1%,-4%,·
Cc1ccc(OCC(O)Cn2c3ccccc3c3ccccc32)cc1 (configuration not stated),-24%,-5%,-2%,-2%,-5%,-16%
CC(C)C[C@H](NC(=O)c1nc[nH]c1C(=O)NC1CCN(C(=O)OC(C)(C)C)CC1)C(=O)OC(C)(C)C,-12%,2%,-3%,-13%,-5%,·
COc1ccc(NC(=O)CS(=O)(=O)c2cn(CC(=O)N3CCOCC3)c3ccccc23)cc1,7%,0%,2%,3%,-6%,5%
COc1ccc2oc(=O)cc(CN(C)Cc3ccccc3)c2c1,-4%,-3%,4%,-11%,-4%,·
Cc1cccc(C(=O)O/N=C(\N)c2ccc(Cl)cc2)c1,?,0.4µM*,1.9µM*,?,1.8µM*,·
COc1ccc(CCCC(=O)Nc2ccc(F)cc2)cc1,3%,2%,-12%,1%,-1%,-12%
COc1cc(NC(=O)c2ccc(S(=O)(=O)N(C)c3ccccc3OC)cc2)cc(OC)c1,15µM*,·,·,-7%,·,·
CCOc1ccccc1NC(=O)COc1ccc(S(=O)(=O)NC2CCCCC2)cc1,·,·,8.5µM*,·,·,20%
CCOCCCNC(=O)/C(C#N)=C/c1ccc(-c2ccc(S(=O)(=O)N3CCOCC3)cc2)o1,?,-3%,0%,-11%,1%,-22%
COc1cccc(C(=O)NCCc2csc(-c3ccc(Cl)cc3)n2)c1,·,·,21µM*,·,·,·
Clc1ccccc1-c1nnc(-c2ccccc2Cl)o1,?,4µM*,8.5µM*,?,2.5µM*,13µM*
O=C(CCN1CCOCC1)NNC(=O)Nc1cccc([N+](=O)[O-])c1,-2%,0%,1%,1%,3%,·
Cc1cc(C)c(S(=O)(=O)Nc2cccc(-c3cn4ccccc4n3)c2)c(C)c1,·,·,9.5µM*,·,·,·
Cc1nc(S(=O)(=O)N(C)c2ccccc2)c(C#N)c(C)c1Cl,23µM*,-1%,1%,-12%,-5%,-42%
Cc1cc(C)cc(-c2nc(-c3ccncc3)no2)c1,?,?,11µM*,21µM*,?,-18%
Cc1c(C(=O)NCc2ccc3c(c2)OCO3)oc2ccc(S(=O)(=O)N3CCCCCC3)cc12,·,·,2%,·,·,-33%
Cc1ccc(N=C/C(C(=O)C(F)(F)F)=C(\O)c2cccs2)cc1,?,1.8µM*,13µM*,?,1.8µM*,?
CCN(CC)S(=O)(=O)c1ccc2c(c1)nc(SCC(=O)N1CCCCCC1)n2-c1ccc(OC)cc1,5.2µM*,-4%,5%,-1%,-4%,10%
CC(C)(C)C(=O)Nc1cccc(C(=O)c2cccc(NC(=O)C(C)(C)C)c2)c1,?,-2%,?,-7%,3%,2%
Fc1cccc(/C=N/N=C/c2cccc(F)c2)c1,?,?,2.7µM*,?,?,13%
O=C(Cn1ncn2nc(-c3ccccc3)cc2c1=O)NCc1ccccn1,21%,1%,11µM*,2%,11%,·

# Source: PubChem (National Center for Advancing Translational Sciences (NCATS))
